# Assay results from PubChem BioAssay AID504332 (National Center for Advancing Translational Sciences (NCATS), 2011).
# Out of some 350,000 compounds screened, about 31,000 (8.9%) were called active. A call without a number means that no potency is given here. Inconclusive results (about 15%) are left out. This excerpt belongs to a sample that is enriched for actives. A number with no mark means an inactive call. The call rests on the fitted dose curve; in most records, active means well fitted inhibition curve with a large enough effect; inconclusive means small, poorly fitted or top-dose-only effect; inactive means no such curve, though single readings can be large or run the other way.
# Molecular target: Histone-lysine N-methyltransferase EHMT2 (Homo sapiens) (UniProt Q96KQ7)
# Experiment: qHTS Assay for Inhibitors of Histone Lysine Methyltransferase G9a; further: nearly all actives have a fitted effect of over 75% in size
# Settings: G9a H3K9 monomethylation, AlphaScreen, 2 h; series mostly up to 59 µM
# Source text: Methylated lysines, on the N-terminal tails of histone proteins serve as epigenetic markers to recruit factors that can then modify local chromatin structure to lead to functional consequences. G9a and other members of the SUV39 family of the SET domain-containing superfamily of histone lysine methyltransferases (HMT) have been identified to specifically methylate Lys9 of histone H3 (H3K9). G9a catalyzes the mono- and di-methylation of H3K9 in mammalian euchromatic regions, where the resulting H3K9me2 is indicative of transcriptional repression. […] The inhibition of G9a will result in transcriptional activation and work synergistically with DNA methyltransferase and histone deacetylase inhibitors, to kill cancer cells. This qHTS assay for identification of G9a inhibitors is a chemiluminescence based AlphaScreen (PerkinElmer). Methylation of biotinylated-histone peptide is measured through specific antibody-based detection, in conjunction with streptavidin-coated donor and anti-IgG antibody-coated acceptor beads. The method is particularly well suited for detection of inhibitors acting by the desired histone peptide competitive mechanism and is applicable to testing other HMTs. Although AlphaScreen has significant advantages with its utility in a variety of epigenetic target assays, the primary screening data provided in this deposition should be used with caution due to the prevalence of screening artifacts. An AlphaScreen counterscreen is highly recommended to be run against any putative actives to eliminate non specific artifacts. Alternatively, one can use other AlphaScreen assays in PubChem to filter out promiscuous hits. Quinn et al. A chemiluminescence-based method for identification of histone lysine methyltransferase inhibitors. Mol Biosyst 6(5): 782-8. 2010. PMID: 20567762 [2] Baell,Holloway. New substructure filters for removal of pan assay interference compounds (PAINS) from screening libraries and for their exclusion in bioassays. J Med Chem. 53(7):2719-40. 2010. PMID: 20131845 NIH Molecular Libraries Probe Production Network [MLPCN] NIH Chemical Genomics Center [NCGC] Structural Genomics Consortium (SGC) NIH Grant: 5U54 MH084681-02
# To each well of a 1,536w plate, 2ul of HMT enzyme (final 20nM) were added, using a nanoliter dispenser. The G9a- and GLP-inhibitor BIX-01294 (CID: 25150857) are used as an intraplate control, with a 16-point titration in duplicate. A Kalypsys pin-tool transferred 23nl of library compound solution in DMSO to each well. Following a 15 min incubation of enzyme with compounds at room temperature, 1ul mixture of b-H3K9 peptide substrate (final 500nM) and SAM cofactor (final 20uM) were added. Reactions were allowed to proceed at room temperature for 2 hours. Methylated b-H3K9 peptide product was detected with 0.5 ug/mL rabbit polyclonal anti-monomethyl histone H3K9 antibody (Abcam Inc., Cambridge, MA) and 20 ug/mL each streptavidin-coated donor and anti-rabbit IgG acceptor AlphaScreen beads. Antibody and beads were added in a 1ul dispense, for a final volume of 4ul, and plates were incubated, protected from the light, for 10 min at room temperature. Microplates were then read on an EnVision multilabel plate reader using the 1,536 plate HTS AlphaScreen aperture (excitation time 80 ms, measurement time 240 ms).
# Potency means the concentration at half of the fitted maximal effect.
# Chain of Histone-lysine N-methyltransferase EHMT2 (Homo sapiens) (Q96KQ7 913-1193 limits assumed): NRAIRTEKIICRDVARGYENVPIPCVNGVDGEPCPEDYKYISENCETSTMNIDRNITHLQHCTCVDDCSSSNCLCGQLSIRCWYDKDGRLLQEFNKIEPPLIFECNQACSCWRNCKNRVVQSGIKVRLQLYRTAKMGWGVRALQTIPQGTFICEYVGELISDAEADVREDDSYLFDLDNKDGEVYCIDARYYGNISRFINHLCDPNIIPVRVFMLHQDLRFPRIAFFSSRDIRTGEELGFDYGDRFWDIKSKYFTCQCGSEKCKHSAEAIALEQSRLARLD
SMILES,Potency,"activity, negative = inhibition"
COCCCNC(=O)C1CC(=O)N(CCc2ccc(F)cc2)C1 (stereo not drawn),inactive,
CCOc1ccc(CCNC(=O)c2csc3c2CCCCC3)cc1,inactive,
COc1ccc(-c2csc(-c3c(N)c(C(=O)c4ccc(OC)c(OC)c4)n4ccccc34)n2)cc1,inactive,
Cc1ccccc1Cn1nc(C)c(NC(=O)c2cc(-c3ccc(F)cc3)on2)c1C,inactive,
Cc1ccc(OCC(=O)OCc2cc(=O)n3nc(C4CC4)sc3n2)cc1C,inactive,
Cc1ccc(CSCC2Nc3ccc(C(=O)N4CCN(c5ccc(F)cc5)CC4)cc3NC2=O)cc1 (stereo not drawn),2.24 µM (active),
Cc1ccc(-n2nnnc2CNC(=O)c2ccccc2C)cc1C,inactive,
Cc1oc(-c2ccccc2)nc1Cn1c(SCc2cccc(C(F)(F)F)c2)nc2cccnc21,inactive,
O=C(CCNS(=O)(=O)c1ccccc1)NCCSc1ccc(Br)cc1,inactive,
COc1ccc(-c2cn3c(n2)sc2cc(C(=O)Nc4ccccc4F)ccc23)cc1,inactive,
COc1ccccc1CNC(=O)C(Cc1ccccc1)NS(=O)(=O)c1ccc2c(c1)oc(=O)n2C (stereo not drawn),inactive,
CCc1c(C)sc(NC(=O)c2cccs2)c1C(N)=O,11.2 µM (active),
Oc1ccc(CN2CCN(c3ncccn3)CC2)cc1,79.4 µM (active),
N#Cc1ccccc1Cn1cnc2nc3c(cc2c1=O)CCCC3,inactive,
N=c1c2c3c(sc2ncn1N)CCCC3,inactive,
COc1ccc2[nH]c(C(=O)N3CCN(C)CC3)c(C)c2c1,inactive,
CCN(C(=O)c1cc([N+](=O)[O-])ccc1NCc1cccnc1)c1ccccc1,inactive,
CCOC(=O)C(=O)Nc1nc(-c2ccccc2)c(CC)s1,inactive,
COCCN(Cc1ccco1)C(=O)Cn1ncc2c([nH]c3ccccc32)c1=O,inactive,
O=C(NCCN1C(=O)C2C3C=CC(C3)C2C1=O)Nc1ccccn1 (stereo not drawn),inactive,
CC(=O)N1c2ccc(S(=O)(=O)N3CCCC(C(=O)NCc4ccc(Cl)cc4)C3)cc2CC1C (stereo not drawn),inactive,
O=C(Nc1cccc(Br)c1)c1ccc2snnc2c1,inactive,
CCOc1ncccc1C(=O)Nc1ccc(S(=O)(=O)Nc2nc(C)cc(C)n2)cc1,,108% [at 12.7 µM]
COC(=O)c1ccccc1NC(=O)c1cnn(-c2ccc(F)cc2)c1-n1cccc1,inactive,
COc1cccc(NC(=O)CSC2=Nc3ccccc3C3=NC(CC(=O)NC4CCCCC4)C(=O)N23)c1 (stereo not drawn),inactive,

SMILES,Potency,"activity, negative = inhibition"
O=C(Nc1ccc(F)cc1F)N1CCCN(CCOc2ccccc2)CC1,inactive,
CN(C)CCN(Cc1ccccc1)S(=O)(=O)c1csc(C(N)=O)c1,inactive,
COc1ccccc1NC(=O)CSc1nc2sc3c(c2c(=O)n1-c1ccccc1)CCN(C)C3,39.8 µM (active),
COc1ccc(Br)cc1/C=N/NC(=O)c1cccc(S(=O)(=O)N2CCOCC2)c1,,3.74% [at 102 µM]
COc1ccc(C(=O)NC2CCN(C(=S)Nc3ccccc3)CC2)cc1,,-1.57% [at 102 µM]
O=C(CCCN1CCc2[nH]c3ccc(F)cc3c2C1)c1ccc(F)cc1,50.1 µM (active),
COC(=O)c1ccc(OCC(=O)NC(C)(C)C)cc1,inactive,
CCc1ccc(NC(=O)c2cnc3c(-c4ccccc4)c(C)nn3c2C)cc1,inactive,
Cc1ccc(Cl)c(OCC(=O)N2CCc3ccccc3C2)c1,inactive,
O=C(NCCN1CCOCC1)/C(=C/c1ccc(F)cc1)NC(=O)c1ccccc1,,8.68% [at 102 µM]
COc1cccc(CNC(=O)CN2C(=O)CCc3cc(S(=O)(=O)N4CCOCC4)ccc32)c1,inactive,
CCOc1ccc(CNCc2c(C(=O)O)c(C)n(Cc3cccc(OC)c3)c2C)cc1OC,inactive,
CCCCN=C1N/C(=C\c2ccco2)C(=O)N1c1ccccc1,44.7 µM (active),
O=C(N/N=C/c1ccc(O)c2ccccc12)c1cccnc1,inactive,
COc1ccc(NC(=O)NCc2ccc3c(c2)OCO3)c(OC)c1,inactive,
CCn1c(CNC(=O)c2ccc(OC)c(OC)c2)nnc1SCC(=O)Nc1ccccc1,inactive,
CCc1ccc(Oc2coc3cc(O)ccc3c2=O)cc1,,13.5% [at 102 µM]
O=C(Nc1ccc(F)cc1)c1cc2c(s1)CCCC2,inactive,
COc1cccc(NC(=O)CN(C)C(=O)c2ccccc2CCc2ccccc2)c1,,3.17% [at 12.7 µM]
COc1ccc2oc(=O)c(-c3cn4c(n3)sc3cc(OC)ccc34)cc2c1,inactive,
COc1ccc(S(=O)(=O)N2CCCCCC2)cc1C(=O)N(C)Cc1cccc(OC)c1OC,inactive,
Cc1ccccc1OCC(O)CN1CCN(c2ccccn2)CC1 (stereo not drawn),,-42.2% [at 102 µM]
CC(OC(=O)Cc1ccc(F)cc1)C(=O)N1CCc2ccccc21 (stereo not drawn),,11.4% [at 102 µM]
Cc1ccc(Cn2c(=O)n(Cc3nc(-c4ccccc4)no3)c(=O)c3cc4c(cc32)OCO4)cc1,inactive,
COc1ccc(CNC(=O)/C(C#N)=C/c2cccc(OC)c2OC)cc1,,44% [at 0.501 µM]

SMILES,Potency,"activity, negative = inhibition"
CS(=O)(=O)c1ccc(Cl)c(NC(=O)COC(=O)c2cccc(S(=O)(=O)N3CCCC3)c2)c1,56.2 µM (active),
CC(C)Oc1ccc(NC(=O)c2cc3ccccc3o2)cc1,inactive,
Cc1cc(Cl)ccc1OCCCC(=O)Nc1cccc(-n2cnnn2)c1,inactive,
CCCCC(C(=O)OCC(=O)c1ccc(OC)cc1)N1C(=O)c2ccccc2C1=O (stereo not drawn),inactive,
O=C(CCc1ccccc1)NNc1ccc(F)cc1,31.6 µM (active),
Cc1cc(C)c(C2C3=C(Nc4c2c(C)nn4-c2ccccn2)c2ccccc2C3=O)c(C)c1 (stereo not drawn),11.2 µM (active),
CCOCCCNC(=O)c1cc2c(=O)n3ccccc3nc2s1,inactive,
CCOC(=O)c1ccccc1NC(=O)CC1Nc2ccccc2NC1=O (stereo not drawn),inactive,
CCCC12CN3CC(C)(CN(C1)C3c1ccccc1Cl)C2=O (stereo not drawn),inactive,
COc1ccc(OC)c2sc(N3CCN(C(=O)C4COc5ccccc5O4)CC3)nc12 (stereo not drawn),inactive,
CC(O)CNCCOc1cccc(Oc2ccccc2)c1 (stereo not drawn),31.6 µM (active),
CCn1c(=O)c(=O)[nH]c2c(=O)oc3ccc(S(=O)(=O)Nc4ccc(OC)cc4)cc3c21,inactive,
COc1cc(C(=O)N2CCOCC2)cc(OC)c1OC,inactive,
COc1ccccc1N1CCN(C(=O)c2cc(=O)c3cc(C)cc(C)c3o2)CC1,,-10.5% [at 2.33 µM]
O=C(NCCCO)C(=O)Nc1c2c(nn1-c1ccc(F)cc1)CSC2,11.2 µM (active),
COc1cccc(CNC(=O)c2n[nH]c3ccccc23)c1,inactive,
COc1cc(OC)cc(C(=O)NCCc2csc3nc(-c4ccccc4F)nn23)c1,inactive,
CCn1c(=N)n(CC(=O)c2cccc(OC)c2)c2ccccc21,44.7 µM (active),
CCN(C(=O)Cn1c(=O)nc(-c2ccccc2)c2cc(Cl)ccc21)c1cccc(C)c1,inactive,
O=C(Nc1ccccc1N1CCOCC1)c1ccc(OCc2cscn2)cc1,inactive,
COc1ccccc1C(=O)NCC(=O)OCC(=O)Nc1nnc(-c2ccccc2)o1,,17.3% [at 12.7 µM]
COc1ccc2oc(C(=O)NCc3ccco3)c(C)c2c1,inactive,
O=C1Nc2cc(C(=O)N3CCN(c4ccc(F)cc4)CC3)ccc2NC1CSCc1cccc(F)c1 (stereo not drawn),10 µM (active),
Cc1ccc(-n2c(SCC(=O)N/N=C/C=C/c3ccccc3[N+](=O)[O-])nc3ccccc3c2=O)cc1,inactive,
COc1cccc(N(C(=O)c2snc(C(N)=O)c2N)C(C(=O)NCC2CCCO2)c2c[nH]c3ccccc23)c1 (stereo not drawn),,-48.6% [at 102 µM]

SMILES,Potency,"activity, negative = inhibition"
COc1cccc(C(=O)c2sc3nc(-c4ccccc4)cc(C(F)(F)F)c3c2N)c1,inactive,
CCOC(=O)c1c(NC(=O)CSc2cn(CCNC(=O)c3cccc(C(F)(F)F)c3)c3ccccc23)sc2c1CCC2,inactive,
O=C(Nc1c(-c2ccc(F)cc2)nc2ccccn12)c1cccc(F)c1,inactive,
CCN(/N=C/c1ccc(N(C)C)cc1)c1nc2ccccc2[nH]1,2.82 µM (active),
CCOC(=O)c1ccc(N2C(=O)c3[nH]nc(-c4ccccc4)c3C2c2ccc(C(C)C)cc2)cc1 (stereo not drawn),inactive,
Oc1c(C=Nc2cccc3nsnc23)ccc2ccccc12,2.24 µM (active),
COc1ccc(CC(=O)N/N=C/c2cc([N+](=O)[O-])cc(Br)c2O)cc1,inactive,
CNC(=S)NNC(=O)c1sccc1OCc1ccccc1,50.1 µM (active),
CCOCCCNC(=O)C(NC(=O)CNC(=O)c1ccccc1)c1ccc(OC)cc1 (stereo not drawn),15.8 µM (active),
CCc1ccccc1N1C(=O)C2C3CC(=O)C(c4ccccc43)C2C1=O (stereo not drawn),inactive,
Cc1ccc(-n2ncc3c(NCCCn4ccnc4)ncnc32)cc1Cl,inactive,
CCOc1ccc2nc(NCCNS(=O)(=O)c3ccccc3)c(C#N)cc2c1,50.1 µM (active),
CCCNc1ncnc2c1c(-c1ccccc1)cn2-c1ccc(OCC)cc1,inactive,
CCCN1CCc2nc(N3CCN(C)CC3)ncc2C1,inactive,
O=C(O)CN1c2cccc3cccc(c23)S1(=O)=O,44.7 µM (active),
CN(C(=O)COC(=O)c1cc(=O)[nH]c2ccccc12)C1CCCCC1,,-20.6% [at 2.33 µM]
COc1cccc(NC(=O)CC2C(=O)NCCN2C(=S)Nc2ccc(F)cc2)c1 (stereo not drawn),inactive,
CCOC(=O)c1cc2c(=O)n3ccccc3nc2n(CCCOC)c1=NC(=O)C(C)(C)Oc1ccc(Cl)cc1,inactive,
COc1cc(C(=O)NNC(=O)CN2C(=O)NC3(CCCC3)C2=O)cc(OC)c1OC,inactive,
Cc1cccc(-n2cnc(C(=O)NNC(=S)Nc3ccccc3)c2)n1,28.2 µM (active),
Cc1csc(SCC(=O)N(c2ccccc2)C(C)C)n1,inactive,
O=C1C=CC(=O)N1c1ccc(N2CCCCC2)cc1,0.562 µM (active),
Cc1oc2c(c1C(=O)N1CCOCC1)C(=O)c1ccccc1C2=O,inactive,
